The text below walks through data of PubChem BioAssay (NCATS).

The nature of assay [1]: High-throughput drug toxicity screening in the BPDCN cell line Gen2.2 (AID 1224824; call rule not given here;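 further: cells exposed to compounds for 48 h before reading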). Conditions: Gen2.2 BPDCN cells; at 45.8 µM (top of the series) unless noted. In a few lines:
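Gen2.2, 500 cells/well, phenol red-free RPMI/10% FBS/Pen-Strep; 48 h cpd, 37 °C/5% CO2; CTG lum, 15 min RT. Norm: DMSO = 100%, bortezomib 9.2 uM final = 0%.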

Assay [2] in a line: High-throughput drug toxicity screening in the BPDCN cell line Cal-1 (AID 1224825; call rule not given here). Conditions: Cal-1 BPDCN cell viability, qHTS; at 45.8 µM (top of the series) unless noted. The essentials: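 Viability of the BPDCN line Cal-1 is measured as ATP-based luminescence (CellTiter-Glo) following 48 h incubation with compounds. Percent activity uses DMSO-treated wells as 100% and 9.2 uM bortezomib as 0%.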

Assay [3] is described as follows: qHTS assay for measurement of the activity of small molecule inhibitors on Zika virus induced Caspase-3 activity in human iPSC derived neural progenitor cells (hNPCs) (AID 1224857). Further: % of control where 0% means no effect; nearly all actives have a fitted effect of over 65% in size. In a few lines:
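In medium with heparin 2 ug/ml and cyclopamine 2 uM, hNPCs (350 cells/well) received compound for one hour and then Zika virus at 2 FFU/cell; caspase activity was measured by Caspase-Glo 3/7 luminescence 6 h post-infection.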
A general note: Quantitative high-throughput screening tests each substance at several concentrations.

The nature of assay [4]: qHTS assay for measurement of the activity of small molecule inhibitors on Zika virus induced Caspase-3 activity in human astrocytoma cells (AID 1224859).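 Further: plate controls were ZIKV-infected untreated cells for no effect and uninfected cells for full effect.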 The essentials: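 A cell-based luminescent caspase-3/7 assay used SNB-19 cells infected with ZIKV (2 FFU/cell) for 6 h following 1 h compound pretreatment.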
Assay [5] is described as follows: qHTS Screen of the MIPE 4.0 Collection Against Ewings Sarcoma (RDES) (AID 1259252). Further: nearly all actives have a fitted effect of over 35% in size. Further: potency means the concentration at half of the fitted maximal effect. In a few lines:
(§1)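 Measured: ATP luminescence (CellTiter-Glo) 10 min after reagent addition, following 48 h drug treatment. Relative luciferase units converted to percent activity, with no-cell wells as full and DMSO wells as zero inhibition.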

Assay [6] is described as follows: qHTS Screen of the MIPE 4.0 Collection Against Ewings Sarcoma (TC71) (AID 1259253). Further: nearly all actives have a fitted effect of over 40% in size. Further: potency means the concentration at half of the fitted maximal effect. In a few lines: as §1
Assay [7] in a line: qHTS Screen of the MIPE 4.0 Collection Against Ewings Sarcoma (EW8) (AID 1259255). Further: nearly all actives have a fitted effect of over 35% in size. Further: potency means the concentration at half of the fitted maximal effect.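 On viability: 100% = DMSO-treated cells and 0% = medium-only wells without cells.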 In a few lines: as §1
Assay [8] can be described thus: qHTS Screen of the MIPE 4.0 Collection Against Ewings Sarcoma (TC32) (AID 1259256). Further: nearly all actives have a fitted effect of over 45% in size. Further: potency means the concentration at half of the fitted maximal effect. In a few lines:
as §1

Assay [9] can be described thus: P-glycoprotein substrates identified in KB-8-5-11 adenocarcinoma cell line, qHTS therapeutic library screen (AID 1346987). Further: nearly all actives have a fitted effect of over 65% in size. Further: potency means the concentration at half of the fitted maximal effect. In a few lines: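 Human cervical adenocarcinoma KB-8-5-11 cells, selected in colchicine to over-express P-gp and assayed without it, were exposed for 72 h to titrated compounds. An ATP-based luminescent viability signal gave AC50.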

Where “and” joins values, the source holds several entries; their conditions need not be identical. Identical values can stand only once. Inconclusive results are not listed. Calls of active or inactive are those of the source. Unless noted, the call rests on the fitted dose curve; in most records, active means well fitted curve in the direction sought with a large enough effect; inconclusive means small, poorly fitted or top-dose-only effect, or another doubt; inactive means no such curve, though single readings can be large; an effect the other way counts as inactive or inconclusive.

Consider `NC(=O)c1cccc(-c2cccc(OC(=O)NC3CCCCC3)c2)c1`, for which the cell viability, % of control (lower = more cytotoxic) in [1] turned out to be 128%. Also, the viability (% of control) in assay [2] was found to be 91.7%. Besides, the Potency result in assay [3], in assay [4], in assay [5], in [6], in assay [7] and in [8] was “inactive” each time. The Potency result in [9] is “inactive”.

For `O=C1c2cccc(O)c2C(=O)c2c(O)cc(CO)cc21`, the cell viability, % of control (lower = more cytotoxic) in assay [1] came out at 161%. The viability (% of control) in assay [2] amounted to 116%. For the same compound, the Potency entry in [3], in [4], in [5], in assay [6], in assay [7] and in [8] was “inactive” throughout. The Potency entry in assay [9] was “inactive”.

Take `Cc1ncc(-c2ccnc(Nc3ccc(S(C)(=O)=O)cc3)n2)n1C(C)C`: in assay [1], the cell viability, % of control (lower = more cytotoxic) is 6.27%. The viability (% of control) in assay [2] is 4.48%. The Potency result in assay [3] and in assay [4] was “inactive” each time. Also, the Potency in assay [5] is 4.69 µM (active); in [6], 2.64 µM (active); in assay [7] it was 4.69 µM (active); in assay [8], 4.18 µM (active); in [9], 7.43 µM (active) and 13 µM (active).

For the compound `O=[N+]([O-])c1cn2c(n1)OC[C@@H](OCc1ccc(OC(F)(F)F)cc1)C2`, in [1], the cell viability, % of control (lower = more cytotoxic) is 110%. For the same compound, the viability (% of control) in assay [2] amounted to 105%. Further, the Potency entry in [3], in assay [4] and in assay [9] was “inactive” in each case. For the same compound, the Potency in assay [5] is 3.32 µM (active); in [6] it was 3.72 µM (active); in [7] it was 9.35 µM (active); in assay [8], 8.33 µM (active).

As for `CS[C@H]1SC[C@@H]2C(=O)N(C)[C@H](C(C)C)C(=O)OC[C@H](NC(=O)c3cnc4ccccc4n3)C(=O)N[C@H](C)C(=O)N(C)[C@@H]1C(=O)N(C)[C@H](C(C)C)C(=O)OC[C@H](NC(=O)c1cnc3ccccc3n1)C(=O)N[C@H](C)C(=O)N2C`, the cell viability, % of control (lower = more cytotoxic) in assay [1] came to 3.67%. Further, the viability (% of control) in assay [2] came to 5.19%. Further, the Potency result in assay [3] and in [4] was “inactive” in each case. The Potency was 0.0019 µM (active) in [5]; 0.0026 µM (active) in assay [6]; 0.0019 µM (active) in assay [7]; 0.0019 µM (active) in assay [8]; 0.59 µM (active) in assay [9].

On to `Cn1c(Nc2ccc(C(F)(F)F)cc2)nc2cc(Oc3ccnc(-c4ncc(C(F)(F)F)[nH]4)c3)ccc21`, for which the cell viability, % of control (lower = more cytotoxic) in [1] is 9.63%. In addition, the viability (% of control) in [2] worked out at 13.2%. Besides, the Potency result in [3] and in assay [4] was “inactive” in each case. In addition, the Potency in assay [5] is 14.8 µM (active); in assay [6] it was 7.43 µM (active); in [7], 5.26 µM (active); in assay [8], 2.09 µM (active); in [9], 20.9 µM (active).

In the case of `COc1cc(C[C@@H](CO)[C@H](CO)Cc2ccc(O)c(OC)c2)ccc1O`, the cell viability, % of control (lower = more cytotoxic) in assay [1] came to 55.1%. Besides, the viability (% of control) in assay [2] is 23.4%. The Potency entry in assay [3], in assay [4] and in assay [9] was “inactive” throughout. The Potency was 0.209 µM (active) in [5], 0.372 µM (active) in assay [6], 0.743 µM (active) in assay [7] and 0.372 µM (active) in assay [8].

With `C[C@H]1COc2c(N3CCN(C)CC3)c(F)cc3c(=O)c(C(=O)O)cn1c23`, the cell viability, % of control (lower = more cytotoxic) in [1] turned out to be 160%. For the same compound, the viability (% of control) in [2] was determined as 100%. Besides, the Potency entry in assay [3], in assay [4], in [5], in assay [6], in assay [7] and in assay [8] was “inactive” each time. In addition, the Potency result in [9] is “inactive”.

With `CC(=O)NCC(=O)N1[C@H]2CC[C@H]1c1cc(Nc3ncc(C(F)(F)F)c(NC4CCC4)n3)ccc12`, the cell viability, % of control (lower = more cytotoxic) in assay [1] was found to be 2.71%. Moreover, the viability (% of control) in assay [2] worked out at 2.93%. In addition, the Potency entry in assay [3] and in assay [4] was “inactive” throughout. In addition, the Potency is 5.26 µM (active) in assay [5]; 0.935 µM (active) in [6]; 0.0833 µM (active) in assay [7]; 0.209 µM (active) in assay [8]; 3.72 µM (active) in assay [9].

Consider `O=c1ccn([C@@H]2O[C@H](CO)[C@H](O)[C@@H]2F)c(=O)[nH]1`, for which the cell viability, % of control (lower = more cytotoxic) in [1] amounted to 191%. Also, in [2], the viability (% of control) was determined as 119%. The Potency entry in assay [3], in assay [4] and in assay [9] was “inactive” each time. Besides, the Potency is 3.72 µM (active) in assay [5], 3.32 µM (active) in assay [6], 26.4 µM (active) in assay [7] and 18.7 µM (active) in assay [8].

For the compound `COc1cc(C(C)C)c(Oc2cnc(NC(CO)CO)nc2N)cc1I`, in [1], the cell viability, % of control (lower = more cytotoxic) turned out to be 294%. In assay [2], the viability (% of control) came to 1.88%. Also, the Potency result in assay [3], in assay [4] and in [9] was “inactive” throughout. Moreover, the Potency was 0.935 µM (active) in [5], 1.05 µM (active) in [6], 7.43 µM (active) in assay [7] and 1.48 µM (active) in assay [8].

Take `CC[C@]12C=CCN3CC[C@@]4(c5cc([C@@]6(C(=O)OC)C[C@H]7C[C@@H](C(C)(F)F)CN(Cc8c6[nH]c6ccccc86)C7)c(OC)cc5N(C)[C@H]4[C@@](O)(C(=O)OC)[C@H]1OC(C)=O)[C@@H]32`: the cell viability, % of control (lower = more cytotoxic) in assay [1] stood at 8.97%. For the same compound, the viability (% of control) in assay [2] is 9.46%. Moreover, the Potency result in assay [3], in assay [4] and in assay [8] was “inactive” each time. For the same compound, the Potency in [5] is 0.0105 µM (active); in assay [6] it was 0.0187 µM (active); in assay [7], 0.0053 µM (active); in assay [9], 0.743 µM (active).

As to `Nc1nc(N)c2nc(-c3cccc(O)c3)c(-c3cccc(O)c3)nc2n1`, the cell viability, % of control (lower = more cytotoxic) in [1] worked out at 15.8%. Also, the viability (% of control) in [2] turned out to be 5.3%. Besides, the Potency entry in assay [3] and in [4] was “inactive” in each case. For the same compound, the Potency in [5] is 23.5 µM (active); in [6], 20.9 µM (active); in [7] it was 23.5 µM (active); in assay [8], 20.9 µM (active); in [9] it was 11.8 µM (active).
